Measured values: the antibiotic and cytotoxicity screens of Wong et al. (2023)
The whole screen tested about 39,000 compounds, of which about 3,300 (8.5%) were called active. The sample holds actives, similar compounds and a random draw of the others, so the mix is not that of the screen.

system: HepG2; test: cytotoxicity call (relative viability < 0.9); settings: 10 µM

Structure (SMILES) | cytotoxicity call
COCC(=O)N1C[C@H](C)[C@H](OC)CN(C)C(=O)c2ccc(NC(=O)Nc3ccccc3)cc2OC[C@@H]1C | inactive
COc1ccc(-n2cc(C(=O)NO)nn2)cc1 | active
C[C@H](CCC(=O)NCCS(=O)(=O)O)[C@H]1CC[C@H]2[C@@H]3[C@H](O)C[C@@H]4C[C@H](O)CC[C@]4(C)[C@H]3C[C@H](O)[C@]12C | inactive
C[C@H](O)C#Cc1ccc2c(c1)O[C@@H](CN(C)C(=O)c1ccncc1)[C@H](C)CN([C@@H](C)CO)S2(=O)=O | inactive
C[C@@H]1CN([C@@H](C)CO)C(=O)c2cc(NC(=O)Nc3cccc4ccccc34)ccc2O[C@@H](C)CCCCO[C@H]1CN(C)Cc1ccc(C(F)(F)F)cc1 | inactive
C[C@@H]1CCCCO[C@@H](CN(C)S(=O)(=O)c2ccc(Cl)cc2)[C@H](C)CN([C@H](C)CO)C(=O)c2cc(NS(=O)(=O)c3ccc(F)cc3)ccc2O1 | inactive
CN(C)C=C(C=[N+](C)C)c1[nH]ncc1N | inactive
C[C@@H]1CN([C@H](C)CO)C(=O)c2cc(NC(=O)C3CCCCC3)ccc2O[C@H]1CN(C)Cc1ccc(Oc2ccccc2)cc1 | inactive
COc1ccc(-c2cnc3c(c2)C(=O)N([C@@H](C)CO)C[C@@H](C)[C@H](CN(C)C(=O)Cc2ccncc2)O3)cc1 | inactive
O=C(NO)c1cn(-c2cccc(C(=O)N3CCC4(CC3)C(=O)NCN4c3ccccc3)c2)nn1 | active
C[C@H]1CCCCO[C@H](CN(C)Cc2ccccc2)[C@@H](C)CN([C@@H](C)CO)C(=O)c2cc(NC(=O)Cc3ccccc3)ccc2O1 | inactive
COc1ccc([Si](C)(C)[C@H]2[C@H](CC(=O)N3Cc4ccccc4C[C@H]3CO)O[C@@]3(C(=O)N(Cc4ccc(N5CCOC5=O)cc4)c4ccccc43)[C@@H]2C)cc1 | active
C[C@@H]1CN([C@H](C)CO)C(=O)c2cc(NC(=O)NC3CCCCC3)ccc2O[C@@H](C)CCCCO[C@@H]1CN(C)C(=O)c1ccccc1 | inactive
COc1c(O)cc2c(c1O)C1OC(CO)C(O)C(O)C1OC2=O (centres undefined) | inactive
N=C(N)N/N=C1\CCc2c(C(=N)N)cccc21 | inactive
C[C@@H]1CN([C@H](C)CO)C(=O)Cc2cc(NS(=O)(=O)c3ccc(F)cc3)ccc2O[C@H]1CN(C)Cc1ccc(Oc2ccccc2)cc1 | active
CC(C)N1CC[C@H](CN(C)Cc2ccc(Oc3ccccc3)cc2)Oc2c(NC(=O)c3ccncc3)cccc2C1=O | inactive
COc1ccc(NC(=O)Nc2ccc3c(c2)CC(=O)N([C@H](C)CO)C[C@H](C)[C@@H](CN(C)Cc2ccc(-c4ccccc4)cc2)O3)cc1 | inactive
O=C(C[C@@H]1C=C[C@H](NC(=O)CN2CCOCC2)[C@@H](CO)O1)NCc1cccc(F)c1 | inactive
C=CCN1C(=O)[C@@]2(O[C@@H](CCO)[C@H]([Si](C)(C)c3ccc(OC)cc3)[C@H]2C)c2cc(NC(=O)[C@H](C)O)ccc21 | inactive
CO[C@@H]1CN(C)C(=O)c2cc(NS(=O)(=O)CC(F)(F)F)ccc2OC[C@H](C)N(Cc2cccnc2)C[C@@H]1C | inactive
C[C@@H]1CN([C@@H](C)CO)C(=O)Cc2cc(NS(=O)(=O)c3ccccc3)ccc2O[C@H]1CN(C)Cc1ccc(Cl)c(Cl)c1 | active

Structure (SMILES) | cytotoxicity call
CC(=O)[C@@H](OC(=O)CS(C)(=O)=O)C(=O)NCc1ccccc1 | inactive
COc1ccc([C@H]([C@@H](O)Cc2ccccc2)N(C[C@H](/C=C/c2ccccc2)CC(=O)N(C)C)[C@@H](Cc2ccccc2)C(OC)OC)cc1 | active
C[C@@H]1CCCCO[C@H](CN(C)S(C)(=O)=O)[C@@H](C)CN([C@@H](C)CO)C(=O)c2cc(N(C)C)ccc2O1 | inactive
C[C@H]1CCCCO[C@@H](CN(C)Cc2ccc3c(c2)OCO3)[C@@H](C)CN([C@@H](C)CO)C(=O)c2cc(NC(=O)Nc3ccccc3)ccc2O1 | active
C[C@@H]1CN([C@@H](C)CO)C(=O)c2cc(NC(=O)Cc3cn(C)c4ccccc34)ccc2O[C@H]1CN(C)Cc1ccc(Cl)c(Cl)c1 | active
C[C@@H]1CCCCO[C@H](CN(C)C)[C@H](C)CN([C@H](C)CO)C(=O)c2cc(NC(=O)Nc3ccc(C(F)(F)F)cc3)ccc2O1 | active
COc1ccccc1CNC(=O)C[C@H]1C[C@@H]2c3cc(NC(=O)C4CCOCC4)ccc3O[C@@H]2[C@@H](CO)O1 | inactive
C[C@H]1CN([C@@H](C)CO)C(=O)c2cc(NC(=O)CCC(F)(F)F)ccc2O[C@H]1CN(C)C(=O)Nc1ccc(C(F)(F)F)cc1 | active
COc1ccc(NC(=O)Nc2ccc3c(c2)CC(=O)N([C@@H](C)CO)C[C@H](C)[C@@H](CN(C)Cc2ccc(C(=O)Nc4ccccc4N)cc2)O3)cc1 | inactive
C[C@@H]1CN([C@H](C)CO)C(=O)c2cc(NC(=O)CCC(F)(F)F)ccc2O[C@@H](C)CCCCO[C@H]1CN(C)S(=O)(=O)c1cccs1 | inactive
C[C@H]1CN([C@@H](C)CO)C(=O)Cc2cc(NC(=O)Nc3ccc(C(F)(F)F)cc3)ccc2O[C@H]1CN(C)C(=O)Nc1ccc2c(c1)OCO2 | inactive
C=CC[C@@H](CC(=O)N[C@@H](CO)Cc1ccccc1)C(=O)NC[C@H](OC(=O)[C@@H](CC=C)Cc1ccc(F)cc1)c1ccccc1 | inactive
COc1ccc(cc1)S(=O)(=O)N1C[C@]2(C1)CN([C@@H](CO)c1c2c2ccc(cc2n1C)OC)C(=O)c1cccnc1 | inactive
CC(C)NC(=O)N(C)C[C@@H]1Oc2ccc(NS(=O)(=O)c3ccc(F)cc3)cc2C(=O)N([C@@H](C)CO)C[C@H]1C | inactive
C[C@H](CO)N1C[C@H](C)[C@H](CN(C)Cc2ccc3c(c2)OCO3)Oc2c(NS(=O)(=O)c3cn(C)cn3)cccc2C1=O | inactive
C[C@@H]1CN([C@@H](C)CO)C(=O)c2cc(NS(=O)(=O)c3ccccc3)ccc2O[C@@H]1CN(C)Cc1ccc(Cl)c(Cl)c1 | active
CCc1nn(CCCN2CCN(c3cccc(Cl)c3)CC2)c(=O)n1CCOc1ccccc1 | active
C[C@@H]1CN([C@@H](C)CO)C(=O)c2cc(NS(=O)(=O)c3ccc(Cl)cc3)ccc2O[C@H]1CN(C)Cc1ccc(-c2ccccc2)cc1 | inactive
C[C@@H]1CCCCO[C@@H](CN(C)Cc2ccc(Cl)c(Cl)c2)[C@@H](C)CN([C@H](C)CO)C(=O)c2cc(NC(=O)CCCN(C)C)ccc2O1 | active
Cc1cc(=O)n2ncnc2n1CC(=O)NN | inactive
CCCCC(CC)COC(=O)C=Cc1ccc(OC)cc1 (centres undefined) | inactive
C[C@H](CO)N1C[C@H](C)[C@@H](CN(C)S(C)(=O)=O)Oc2c(cccc2N(C)C)C1=O | inactive

Structure (SMILES) | cytotoxicity call
CCCCCCCCCCCCCCCc1cccc(OCC)c1C(=O)Nc1ccc(Cl)c(C(F)(F)F)c1 | inactive
C[C@H]1CN([C@@H](C)CO)C(=O)c2cc(NC(=O)C3CC3)ccc2O[C@H]1CN(C)S(=O)(=O)c1cccs1 | inactive
COc1ccc([C@@H](O)[C@@H](CCO)OC)cc1O | inactive
C[C@H]1CN([C@@H](C)CO)S(=O)(=O)c2ccc(C3=CCCC3)cc2O[C@H]1CN(C)C(=O)Cc1ccncc1 | inactive
C[C@@H]1CCCCO[C@H](CN(C)C(=O)Nc2ccc3c(c2)OCO3)[C@@H](C)CN([C@H](C)CO)C(=O)c2cc(NC(=O)c3ccccc3)ccc2O1 | inactive
COc1cccc(C)c1NC(=O)O[C@H]1[C@H](OC(=O)Nc2ccccc2-c2ccccc2)[C@H](OC(=O)Nc2ccccc2-c2ccccc2)[C@@H](OC)O[C@@H]1CO | inactive
Cc1noc(C)c1NC(=O)N(C)C[C@@H]1Oc2ncc(C#CCN(C)C)cc2C(=O)N([C@H](C)CO)C[C@H]1C | inactive
C[C@@H]1CN([C@H](C)CO)C(=O)c2cc(NC(=O)Nc3ccc(C(F)(F)F)cc3)ccc2O[C@H]1CN(C)Cc1ccc(Oc2ccccc2)cc1 | inactive
COc1ccc(S(=O)(=O)Nc2ccc3c(c2)C(=O)N([C@@H](C)CO)C[C@@H](C)[C@@H](CN(C)CC2CC2)O3)cc1 | inactive
COc1ccc(C(=O)Nc2ccc3c(c2)C(=O)N(C)[C@H]2CC[C@H](CC(=O)NCC4CC4)O[C@H]2CO3)cc1 | inactive
Cc1noc(C)c1NC(=O)N(C)C[C@@H]1Oc2ccc(NC(=O)Nc3ccc(C(F)(F)F)cc3)cc2CC(=O)N([C@@H](C)CO)C[C@@H]1C | inactive
C[C@@H]1CN([C@@H](C)CO)C(=O)c2cccc(NC(=O)C3CC3)c2O[C@@H]1CN(C)Cc1ccc(Oc2ccccc2)cc1 | inactive
C[C@@H]1CCCCO[C@@H](CN(C)C(=O)c2ccncc2)[C@H](C)CN([C@@H](C)CO)C(=O)c2cc(NS(C)(=O)=O)ccc2O1 | inactive
C[C@@H]1CCCCO[C@@H](CN(C)C(=O)Nc2ccc(F)cc2)[C@H](C)CN([C@@H](C)CO)C(=O)c2cc(NC(=O)Nc3ccc(F)cc3)ccc2O1 | inactive
C[C@@H]1CN([C@H](C)CO)C(=O)c2cc(NC(=O)Nc3ccc(F)cc3)ccc2O[C@@H]1CN(C)Cc1ccc(C(F)(F)F)cc1 | inactive
COc1cccc(NC(=O)N(C)C[C@@H]2Oc3cc(C#Cc4ccncc4)ccc3S(=O)(=O)N([C@H](C)CO)C[C@@H]2C)c1 | active
Cn1c(=O)cnn(CCCCN2CCN(c3ncccn3)CC2)c1=O | inactive
C[C@@H]1CN([C@H](C)CO)C(=O)c2cc(C#Cc3ccncc3)cnc2O[C@H]1CN(C)S(=O)(=O)c1ccccc1F | inactive
CCS(=O)(=O)N1C[C@]2(CCN(CC2)S(=O)(=O)c2cn(cn2)C)c2c(n(c3cc(ccc23)OC)C)[C@H]1CO | inactive
C[C@H]1CCCCO[C@H](CN(C)C(=O)Cc2ccccc2)[C@@H](C)CN([C@@H](C)CO)C(=O)c2cc(NC(=O)Nc3ccc4c(c3)OCO4)ccc2O1 | inactive
